Experimental data reported in PubChem BioAssay (EPA / NIEHS).
The source made the active and inactive calls. How the source made its calls: active means hit-call score of the fitted dose curve at least 0.9, where 1 is the maximum; inactive means score below 0.9.

These molecules were tested on Monocyte Chemoattractant Protein-1 (MCP1), CCL2 (gene 6347) (assay: BSK_LPS_MCP1: BioMAP Diversity Plus: LPS Assay for Monocyte Chemoattractant Protein-1 (MCP1) Biomarker Activity (AID 2283081;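 on AC50: co-culture stimulated with LPS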)). Details: primary human HUVEC with PBMC; actives raise or lower the signal.
Protocol: BSK_LPS is a cell-based, multiplexed-readout assay that uses umbilical vein endothelium and peripheral blood mononuclear cells, a human vascular primary cell co-culture, with measurements taken at 24 hours after chemical dosing in a 96-well plate.BSK_LPS_MCP1 is an assay component measured in the BSK_LPS assay. It measures MCP-1 antibody related to regulation of gene expression using ELISA technology.Data from the assay component BSK_LPS_MCP1 was analyzed into 1 assay endpoint. This assay endpoint, BSK_LPS_MCP1, was analyzed with bidirectional fitting relative to DMSO as the negative control and baseline of activity. Using a type of binding reporter, gain or loss-of-signal activity can be used to understand changes in the signaling as they relate to the gene CCL2. Furthermore, this assay endpoint can be referred to as a primary readout, because this assay has produced multiple assay endpoints where this one serves a signaling function. To generalize the intended target to other relatable targets, this assay endpoint is annotated to the cytokine intended target family, where the subfamily is chemotactic factor.
The levels of cell surface (or secreted, indicated by the prefix "s") biomarker endpoints were measured by ELISA. Overt cytotoxicity to cells in confluent adherent cultures (all systems other than the BT system) was assessed by measuring total protein levels using sulforhodamine B (SRB) staining in parallel cultures at the time of biomarker measurements, indicated as SRB endpoints. For proliferation assays for adherent cell types, individual cell types are cultured at sub-confluence and relative cell numbers quantified by SRB staining at time points optimized for each system (48 h: 3C and CASM3C systems; 72 h: BT and HDF3CGF systems; 96 h: SAg system). SRB was performed by staining cells with 0.1% SRB after fixation with 10% TCA and reading wells at 560 nm.Viability and proliferation of PBMC (T cells) was quantified by Alamar Blue reduction for the SAg and BT systems. For PBMC viability (referred to as PBMC Cytotoxicity within the assay endpoint names), cells were plated (75,000/well in a 96-well plate) and then chemical samples added for 1 h before addition of activators, SEB and TSST-1 (20 ng/mL final concentration each). Cells were incubated for 90 h. Then, Alamar Blue (20 uL/well) (Invitrogen, Cat DAL1100) was added for 6 h, and the plates were read with a fluorescence microplate reader at 546/580 nm (excitation/emission). For PBMC proliferation, cells were plated and activated as above but incubated for only 16 h prior to addition of Alamar Blue. Plates were read after 6 h.
With `C=CCc1cc(S(=O)(=O)c2ccc(O)c(CC=C)c2)ccc1O` the AC50 was 15.8 µM (active).
`CC(=O)c1ccccc1` was tested, and the outcome was “inactive”.
`O=C(Cl)C(F)(F)C(F)(F)C(F)(F)C(=O)Cl` was tested, and the outcome was “inactive”.
`OC(CCl)CCl` was tested, and the outcome was “inactive”.
In the case of `c1ccc2ncccc2c1`, the outcome is reported as “inactive”.
`COc1cc(C(C)C)c2c(c1)S(=O)(=O)N(COc1cc(=O)n3cccc(OCCN4CCCCC4)c3n1)C2=O` was tested, and the outcome was “inactive”.
`Cc1nccn1-c1ccc(Sc2cccc(C3(C(N)=O)CCOCC3)c2)cc1` was tested, and the outcome was “inactive”.
In the case of `COCc1nnc(-c2ccc[n+]([O-])c2)n1-c1c(Cl)c(Cl)cc2[nH]c(=O)c(=O)[nH]c12`, the outcome is reported as “inactive”.
With `C[C@@H](Oc1ccc(CNC(=O)c2cccnc2Oc2ccc3c(c2)OCO3)c(F)c1)C(=O)O` the outcome was “inactive”.
For `CCCCCCCC/C=C\CCCCCCCC(=O)OC[C@@H](O)[C@H]1OC[C@H](O)[C@H]1O`, the outcome was “inactive”.
For `O=C(O)[C@H](O)[C@@H](O)C(=O)O`, the outcome was “inactive”.
In the case of `Cc1cccc(O)c1C`, the outcome is reported as “inactive”.
For `c1ccc2cc3ccccc3cc2c1`, the outcome was “inactive”.
With `NCC(F)(F)C(F)(F)C(F)(F)C(F)(F)F` the outcome was “inactive”.
With `OC[C@H]1O[C@@H]2O[C@H]3[C@H](O)[C@@H](O)[C@@H](O[C@H]4[C@H](O)[C@@H](O)[C@@H](O[C@H]5[C@H](O)[C@@H](O)[C@@H](O[C@H]6[C@H](O)[C@@H](O)[C@@H](O[C@H]7[C@H](O)[C@@H](O)[C@@H](O[C@H]1[C@H](O)[C@H]2O)O[C@@H]7CO)O[C@@H]6CO)O[C@@H]5CO)O[C@@H]4CO)O[C@@H]3CO` the outcome was “inactive”.
For `CCc1cccc(CC)c1N`, the outcome was “inactive”.
In the case of `O=C(NO)C1(NS(=O)(=O)c2ccc(Oc3ccc(F)cc3)cc2)CCOCC1`, the outcome is reported as “inactive”.
With `CCCCOC(=O)c1ccccc1` the outcome was “inactive”.
With `CCCCC(CC)C(=O)OCCOCCOCCOC(=O)C(CC)CCCC` (stereo not given) the outcome was “inactive”.
`O=S1(=O)CCCO1` was tested, and the outcome was “inactive”.
In the case of `OC(O)(C(F)C(O)(O)C(F)(F)F)C(F)(F)F`, the outcome is reported as “inactive”.
For `CCN(CC)C(=S)SSC(=S)N(CC)CC`, the AC50 was 29.5 µM (active).
In the case of `CC(C)C(=O)Nc1ccc([N+](=O)[O-])c(C(F)(F)F)c1`, the outcome is reported as “inactive”.
In the case of `OCCOCCOCCO`, the outcome is reported as “inactive”.
`OCCNCCO` was tested, and the outcome was “inactive”.
In the case of `CCCCCCCCN(C)C`, the outcome is reported as “inactive”.
`FC(F)(F)C(F)(F)C(F)(F)C(F)(F)C(F)(F)C(F)(F)I` was tested, and the outcome was “inactive”.
For `OCc1c[nH]c2ccccc12`, the outcome was “inactive”.
`CCCCCCCCCCCCCCCCOS(=O)(=O)O` was tested, and the outcome was “inactive”.
In the case of `CCc1ccc(O)c(C(C)(C)C)c1`, the outcome is reported as “inactive”.
In the case of `OCC(CO)(CO)CO`, the outcome is reported as “inactive”.
In the case of `CC(C)CCCCCCOC(=O)C1CCCCC1C(=O)OCCCCCCC(C)C` (stereo not given), the outcome is reported as “inactive”.
For `O=S(=O)(O)CCC(F)(F)C(F)(F)C(F)(F)C(F)(F)C(F)(F)C(F)(F)F`, the outcome was “inactive”.
In the case of `NC(=O)N(O)[C@@H]1COc2cc(OCc3ccccc3)ccc21`, the outcome is reported as “inactive”.
For `O=C(O)c1cccc(C[C@@H]2COc3ccc(OCc4nc5cc(F)ccc5s4)cc3[C@@H]2O)c1`, the outcome was “inactive”.
In the case of `CCCCCCCC1CCC(=O)O1` (stereo not given), the outcome is reported as “inactive”.
`CC(C)c1nnc2ccc(-c3ocnc3-c3cc(F)ccc3F)cn12` was tested, and the AC50 was 4.6 µM (active).
For `C[C@]12C=CC(=O)C=C1CC[C@H]1[C@@H]3C[C@@H](O)[C@](O)(C(=O)CO)[C@@]3(C)C[C@H](O)[C@@]12F`, the outcome was “inactive”.
With `C=CN1CCCC1=O` the outcome was “inactive”.
For `CCCOc1ccc(S(=O)(=O)N2CCN(CC)CC2)cc1-c1nc2c(CC)n(Cc3ccccn3)nc2c(=O)[nH]1`, the outcome was “inactive”.
